These results are taken from ChEMBL document CHEMBL1961873, “Compounds: GSK PKIS; Assays: Nanosyn kinase panel” (2012).

In test [1] the target is T1, Inhibitor of nuclear factor kappa-B kinase subunit epsilon (Homo sapiens) (UniProt Q14164).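 Note: reported values are averaged percent inhibition figures against human IKKε.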
T1 sequence (whole entry): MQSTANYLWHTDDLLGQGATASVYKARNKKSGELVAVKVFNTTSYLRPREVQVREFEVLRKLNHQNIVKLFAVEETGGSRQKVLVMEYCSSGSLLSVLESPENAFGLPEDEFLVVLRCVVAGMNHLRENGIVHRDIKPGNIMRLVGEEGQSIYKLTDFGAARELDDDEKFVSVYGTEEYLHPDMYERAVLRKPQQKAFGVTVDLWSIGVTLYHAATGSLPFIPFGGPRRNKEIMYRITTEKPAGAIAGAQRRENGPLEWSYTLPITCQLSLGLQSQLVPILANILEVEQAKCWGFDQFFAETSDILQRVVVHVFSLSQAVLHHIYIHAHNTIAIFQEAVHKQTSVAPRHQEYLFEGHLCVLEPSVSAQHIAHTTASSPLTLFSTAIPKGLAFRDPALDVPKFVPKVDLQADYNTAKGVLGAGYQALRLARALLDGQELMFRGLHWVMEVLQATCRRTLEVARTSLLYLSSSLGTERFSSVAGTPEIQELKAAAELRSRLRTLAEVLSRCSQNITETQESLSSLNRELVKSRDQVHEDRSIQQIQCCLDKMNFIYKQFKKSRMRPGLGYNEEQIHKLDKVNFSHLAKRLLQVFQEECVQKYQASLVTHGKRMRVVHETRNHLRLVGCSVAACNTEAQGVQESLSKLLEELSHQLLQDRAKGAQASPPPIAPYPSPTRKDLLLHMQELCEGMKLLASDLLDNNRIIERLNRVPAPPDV
The note with it: at 1 µM.

For test [2], the target named is T2, Serine/threonine-protein kinase Nek1 (Homo sapiens) (UniProt Q96PY6).
T2 sequence (whole entry): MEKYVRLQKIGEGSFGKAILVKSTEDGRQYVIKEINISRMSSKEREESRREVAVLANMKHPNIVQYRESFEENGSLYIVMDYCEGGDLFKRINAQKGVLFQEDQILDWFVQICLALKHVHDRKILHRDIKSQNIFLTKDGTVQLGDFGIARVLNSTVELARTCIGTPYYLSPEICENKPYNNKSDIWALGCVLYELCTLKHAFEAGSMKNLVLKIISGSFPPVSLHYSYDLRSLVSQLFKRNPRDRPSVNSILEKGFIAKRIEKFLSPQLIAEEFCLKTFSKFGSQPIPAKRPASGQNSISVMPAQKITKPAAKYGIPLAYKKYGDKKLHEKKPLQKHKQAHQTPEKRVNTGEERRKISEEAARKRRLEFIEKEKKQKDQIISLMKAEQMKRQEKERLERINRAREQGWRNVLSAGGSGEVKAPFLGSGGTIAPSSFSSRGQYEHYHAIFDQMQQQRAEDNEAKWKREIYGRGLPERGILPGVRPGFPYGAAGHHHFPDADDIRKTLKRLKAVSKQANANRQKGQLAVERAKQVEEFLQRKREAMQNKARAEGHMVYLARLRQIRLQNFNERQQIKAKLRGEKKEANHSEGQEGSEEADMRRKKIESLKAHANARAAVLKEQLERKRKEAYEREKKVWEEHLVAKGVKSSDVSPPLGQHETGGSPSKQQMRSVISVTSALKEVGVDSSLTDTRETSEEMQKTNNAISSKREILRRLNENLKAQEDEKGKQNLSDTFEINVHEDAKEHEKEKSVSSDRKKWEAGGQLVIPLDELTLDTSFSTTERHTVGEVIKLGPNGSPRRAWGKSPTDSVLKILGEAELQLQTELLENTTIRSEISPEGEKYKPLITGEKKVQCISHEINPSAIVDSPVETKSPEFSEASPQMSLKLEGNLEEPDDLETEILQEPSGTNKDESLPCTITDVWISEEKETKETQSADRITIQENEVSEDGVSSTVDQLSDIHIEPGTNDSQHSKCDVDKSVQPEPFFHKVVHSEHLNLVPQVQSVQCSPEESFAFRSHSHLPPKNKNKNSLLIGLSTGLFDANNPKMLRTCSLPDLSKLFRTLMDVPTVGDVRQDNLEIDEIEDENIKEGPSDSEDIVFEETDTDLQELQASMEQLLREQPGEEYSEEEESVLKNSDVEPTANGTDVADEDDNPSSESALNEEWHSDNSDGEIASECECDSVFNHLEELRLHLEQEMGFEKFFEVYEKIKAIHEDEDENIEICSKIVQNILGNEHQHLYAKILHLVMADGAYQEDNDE
The note with it: at 0.1 µM.

Test [3] addresses T2, Serine/threonine-protein kinase Nek1 (Homo sapiens). As to conditions: at 1 µM.
The target of test [4] is T3, Serine/threonine-protein kinase Nek2 (Homo sapiens) (UniProt P51955).
T3 sequence (whole entry): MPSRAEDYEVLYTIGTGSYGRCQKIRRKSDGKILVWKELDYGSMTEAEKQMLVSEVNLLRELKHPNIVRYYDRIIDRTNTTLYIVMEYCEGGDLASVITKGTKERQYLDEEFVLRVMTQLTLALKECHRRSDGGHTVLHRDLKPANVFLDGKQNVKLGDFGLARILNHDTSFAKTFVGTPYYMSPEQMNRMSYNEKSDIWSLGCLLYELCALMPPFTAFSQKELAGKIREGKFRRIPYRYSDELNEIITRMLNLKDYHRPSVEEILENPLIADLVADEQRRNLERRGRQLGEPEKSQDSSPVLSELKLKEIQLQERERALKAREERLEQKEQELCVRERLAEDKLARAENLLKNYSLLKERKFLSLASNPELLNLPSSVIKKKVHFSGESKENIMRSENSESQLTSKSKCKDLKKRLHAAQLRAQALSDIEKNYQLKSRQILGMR
The note with it: at 0.1 µM.

For test [5], the target named is T3, Serine/threonine-protein kinase Nek2 (Homo sapiens). As to conditions: at 1 µM.
Test [6] has as its target Serine/threonine-protein kinase Nek6 (Homo sapiens) (UniProt Q9HC98). The note with it: at 0.1 µM.
Test [7] shares this target. As to conditions: at 1 µM.
Test [8] concerns the target Serine/threonine-protein kinase Nek7 (Homo sapiens) (UniProt Q8TDX7). As to conditions: at 0.1 µM.
Test [9] has the same target. As to conditions: at 1 µM.
The target in test [10] is T4, Serine/threonine-protein kinase Nek9 (Homo sapiens) (UniProt Q8TD19).
T4 sequence (whole entry): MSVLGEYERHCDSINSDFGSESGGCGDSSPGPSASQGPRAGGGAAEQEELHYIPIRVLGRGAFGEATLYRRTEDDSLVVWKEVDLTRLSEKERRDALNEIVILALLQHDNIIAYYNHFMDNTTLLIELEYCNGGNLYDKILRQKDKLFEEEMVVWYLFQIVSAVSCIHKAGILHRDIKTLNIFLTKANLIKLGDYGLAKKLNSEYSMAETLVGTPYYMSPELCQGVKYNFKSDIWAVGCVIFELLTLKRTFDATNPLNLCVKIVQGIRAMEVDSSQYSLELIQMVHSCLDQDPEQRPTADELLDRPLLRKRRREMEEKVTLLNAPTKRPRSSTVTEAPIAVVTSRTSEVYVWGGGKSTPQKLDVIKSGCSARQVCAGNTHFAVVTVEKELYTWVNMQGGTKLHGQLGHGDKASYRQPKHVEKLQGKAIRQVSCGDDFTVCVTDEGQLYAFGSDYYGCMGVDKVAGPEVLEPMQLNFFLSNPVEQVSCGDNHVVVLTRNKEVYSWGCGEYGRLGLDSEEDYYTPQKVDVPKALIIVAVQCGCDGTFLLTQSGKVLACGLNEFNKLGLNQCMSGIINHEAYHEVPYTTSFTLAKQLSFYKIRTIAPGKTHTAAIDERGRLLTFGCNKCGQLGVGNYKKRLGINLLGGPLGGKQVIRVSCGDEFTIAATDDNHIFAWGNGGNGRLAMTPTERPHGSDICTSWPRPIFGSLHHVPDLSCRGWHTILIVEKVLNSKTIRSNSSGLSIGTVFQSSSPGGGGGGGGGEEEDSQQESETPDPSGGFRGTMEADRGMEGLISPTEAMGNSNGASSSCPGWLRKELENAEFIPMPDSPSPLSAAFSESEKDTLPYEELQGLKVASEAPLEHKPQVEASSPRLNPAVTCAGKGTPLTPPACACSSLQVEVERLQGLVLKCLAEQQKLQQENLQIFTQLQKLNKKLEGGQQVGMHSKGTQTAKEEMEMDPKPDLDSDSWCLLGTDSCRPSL
The note with it: at 0.1 µM.

Test [11] concerns the target T4, Serine/threonine-protein kinase Nek9 (Homo sapiens). As to conditions: at 1 µM.
Test [12] addresses Serine/threonine-protein kinase PLK1 (Homo sapiens) (UniProt P53350). The note with it: at 0.1 µM.
Test [13] has the same target. As to conditions: at 1 µM.
Test [14] deals with T5, Dual specificity protein kinase TTK (Homo sapiens) (UniProt P33981).
T5 sequence (whole entry): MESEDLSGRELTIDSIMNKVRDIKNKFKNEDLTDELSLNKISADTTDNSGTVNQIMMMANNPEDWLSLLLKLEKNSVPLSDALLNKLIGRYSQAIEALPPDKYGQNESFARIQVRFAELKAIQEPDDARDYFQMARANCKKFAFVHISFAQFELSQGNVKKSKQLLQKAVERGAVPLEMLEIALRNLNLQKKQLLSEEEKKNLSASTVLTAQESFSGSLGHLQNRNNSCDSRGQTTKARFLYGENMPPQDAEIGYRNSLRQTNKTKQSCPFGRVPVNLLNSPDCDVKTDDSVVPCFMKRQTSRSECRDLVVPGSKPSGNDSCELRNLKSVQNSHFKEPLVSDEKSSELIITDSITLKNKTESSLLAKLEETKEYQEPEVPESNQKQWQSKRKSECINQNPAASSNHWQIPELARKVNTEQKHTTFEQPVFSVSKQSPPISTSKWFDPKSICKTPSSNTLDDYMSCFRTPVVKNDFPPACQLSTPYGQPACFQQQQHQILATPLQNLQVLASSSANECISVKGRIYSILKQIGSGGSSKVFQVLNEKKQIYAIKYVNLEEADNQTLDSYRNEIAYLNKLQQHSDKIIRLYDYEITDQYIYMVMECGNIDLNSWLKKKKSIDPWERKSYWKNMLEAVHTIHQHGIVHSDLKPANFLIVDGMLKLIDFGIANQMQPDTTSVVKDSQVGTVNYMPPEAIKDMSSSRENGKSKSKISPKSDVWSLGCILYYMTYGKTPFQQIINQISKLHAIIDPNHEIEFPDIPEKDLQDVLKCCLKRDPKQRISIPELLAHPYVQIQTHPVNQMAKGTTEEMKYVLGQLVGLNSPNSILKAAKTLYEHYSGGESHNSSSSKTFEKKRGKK
The note with it: at 0.1 µM.

Test [15] has as its system T6, Receptor-type tyrosine-protein kinase FLT3 (Homo sapiens), P36888 [D835Y].
T6 sequence (whole entry): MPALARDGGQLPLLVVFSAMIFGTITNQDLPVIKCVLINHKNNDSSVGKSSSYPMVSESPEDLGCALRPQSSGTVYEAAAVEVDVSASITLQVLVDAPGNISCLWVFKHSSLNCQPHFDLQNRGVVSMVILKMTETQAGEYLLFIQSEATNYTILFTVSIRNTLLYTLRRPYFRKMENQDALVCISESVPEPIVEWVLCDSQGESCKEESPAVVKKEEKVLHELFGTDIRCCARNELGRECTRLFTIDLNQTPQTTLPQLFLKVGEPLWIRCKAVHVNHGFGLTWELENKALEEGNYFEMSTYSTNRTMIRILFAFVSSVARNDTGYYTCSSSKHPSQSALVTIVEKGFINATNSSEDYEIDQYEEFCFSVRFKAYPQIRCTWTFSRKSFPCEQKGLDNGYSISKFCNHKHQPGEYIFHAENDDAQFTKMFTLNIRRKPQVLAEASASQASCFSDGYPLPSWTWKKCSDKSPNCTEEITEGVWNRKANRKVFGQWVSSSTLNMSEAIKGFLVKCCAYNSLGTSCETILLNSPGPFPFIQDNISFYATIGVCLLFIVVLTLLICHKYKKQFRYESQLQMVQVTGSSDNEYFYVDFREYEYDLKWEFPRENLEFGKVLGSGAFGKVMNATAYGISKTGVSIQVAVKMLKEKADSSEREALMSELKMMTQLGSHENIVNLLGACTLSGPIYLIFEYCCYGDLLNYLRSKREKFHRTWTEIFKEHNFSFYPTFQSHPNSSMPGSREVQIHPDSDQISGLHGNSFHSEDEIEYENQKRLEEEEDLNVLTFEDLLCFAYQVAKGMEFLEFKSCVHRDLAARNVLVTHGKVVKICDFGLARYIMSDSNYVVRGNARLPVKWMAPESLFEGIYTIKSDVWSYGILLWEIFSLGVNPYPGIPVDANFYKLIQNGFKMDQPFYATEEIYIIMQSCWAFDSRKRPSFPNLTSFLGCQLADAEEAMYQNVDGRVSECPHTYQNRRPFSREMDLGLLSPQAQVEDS
The note with it: at 1 µM.

Test [16] addresses Vascular endothelial growth factor receptor 3 (Homo sapiens) (UniProt P35916). The note with it: at 0.1 µM.
Test [17] shares this target. The note with it: at 1 µM.
The target of test [18] is Macrophage colony-stimulating factor 1 receptor (Homo sapiens) (UniProt P07333). As to conditions: at 0.1 µM.
For test [19] the target is unchanged. The note with it: at 1 µM.
For test [20], the target named is Tyrosine-protein kinase Fyn (Homo sapiens) (UniProt P06241). The note with it: at 0.1 µM.
Chain of Tyrosine-protein kinase Fyn (Homo sapiens) (P06241 2-537 limits assumed): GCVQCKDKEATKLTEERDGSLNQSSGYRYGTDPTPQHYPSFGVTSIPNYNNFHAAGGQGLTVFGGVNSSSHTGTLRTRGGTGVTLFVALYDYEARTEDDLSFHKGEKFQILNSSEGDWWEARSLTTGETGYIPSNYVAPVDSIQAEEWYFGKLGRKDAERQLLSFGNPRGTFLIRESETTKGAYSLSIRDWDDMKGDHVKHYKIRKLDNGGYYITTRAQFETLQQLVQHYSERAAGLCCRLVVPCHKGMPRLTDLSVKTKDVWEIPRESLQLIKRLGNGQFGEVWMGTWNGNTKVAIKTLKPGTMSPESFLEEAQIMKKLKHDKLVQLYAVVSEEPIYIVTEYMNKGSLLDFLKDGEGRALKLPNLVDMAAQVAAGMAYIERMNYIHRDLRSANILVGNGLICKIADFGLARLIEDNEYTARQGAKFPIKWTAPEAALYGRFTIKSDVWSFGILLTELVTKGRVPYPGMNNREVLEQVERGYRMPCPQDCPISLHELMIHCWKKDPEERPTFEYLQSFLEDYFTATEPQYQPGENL

Chain of Serine/threonine-protein kinase PLK1 (Homo sapiens) (P53350 whole entry): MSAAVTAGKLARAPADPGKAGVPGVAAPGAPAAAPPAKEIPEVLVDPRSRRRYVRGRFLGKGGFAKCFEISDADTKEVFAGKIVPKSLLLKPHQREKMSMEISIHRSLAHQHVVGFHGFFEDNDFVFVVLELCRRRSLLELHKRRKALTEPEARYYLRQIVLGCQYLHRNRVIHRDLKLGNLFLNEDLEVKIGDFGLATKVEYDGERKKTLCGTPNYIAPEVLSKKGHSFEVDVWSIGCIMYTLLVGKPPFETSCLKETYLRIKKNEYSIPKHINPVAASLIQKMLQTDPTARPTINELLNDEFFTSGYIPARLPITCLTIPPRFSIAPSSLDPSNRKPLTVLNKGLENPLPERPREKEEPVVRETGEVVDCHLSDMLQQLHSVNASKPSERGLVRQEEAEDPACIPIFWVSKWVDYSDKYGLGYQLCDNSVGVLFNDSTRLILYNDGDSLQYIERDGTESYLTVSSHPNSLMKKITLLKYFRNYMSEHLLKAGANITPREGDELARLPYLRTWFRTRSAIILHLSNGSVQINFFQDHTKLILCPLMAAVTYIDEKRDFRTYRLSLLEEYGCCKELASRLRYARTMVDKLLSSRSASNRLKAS
Chain of Serine/threonine-protein kinase Nek7 (Homo sapiens) (Q8TDX7 whole entry, looked up): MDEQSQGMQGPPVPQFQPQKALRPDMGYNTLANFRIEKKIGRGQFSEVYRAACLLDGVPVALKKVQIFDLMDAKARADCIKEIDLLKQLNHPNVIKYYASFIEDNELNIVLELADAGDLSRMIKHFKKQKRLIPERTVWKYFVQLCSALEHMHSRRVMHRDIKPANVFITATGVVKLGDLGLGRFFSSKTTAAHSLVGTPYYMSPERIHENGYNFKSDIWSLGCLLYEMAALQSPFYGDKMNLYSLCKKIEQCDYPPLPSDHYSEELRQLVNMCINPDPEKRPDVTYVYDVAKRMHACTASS
Chain of Vascular endothelial growth factor receptor 3 (Homo sapiens) (P35916 whole entry): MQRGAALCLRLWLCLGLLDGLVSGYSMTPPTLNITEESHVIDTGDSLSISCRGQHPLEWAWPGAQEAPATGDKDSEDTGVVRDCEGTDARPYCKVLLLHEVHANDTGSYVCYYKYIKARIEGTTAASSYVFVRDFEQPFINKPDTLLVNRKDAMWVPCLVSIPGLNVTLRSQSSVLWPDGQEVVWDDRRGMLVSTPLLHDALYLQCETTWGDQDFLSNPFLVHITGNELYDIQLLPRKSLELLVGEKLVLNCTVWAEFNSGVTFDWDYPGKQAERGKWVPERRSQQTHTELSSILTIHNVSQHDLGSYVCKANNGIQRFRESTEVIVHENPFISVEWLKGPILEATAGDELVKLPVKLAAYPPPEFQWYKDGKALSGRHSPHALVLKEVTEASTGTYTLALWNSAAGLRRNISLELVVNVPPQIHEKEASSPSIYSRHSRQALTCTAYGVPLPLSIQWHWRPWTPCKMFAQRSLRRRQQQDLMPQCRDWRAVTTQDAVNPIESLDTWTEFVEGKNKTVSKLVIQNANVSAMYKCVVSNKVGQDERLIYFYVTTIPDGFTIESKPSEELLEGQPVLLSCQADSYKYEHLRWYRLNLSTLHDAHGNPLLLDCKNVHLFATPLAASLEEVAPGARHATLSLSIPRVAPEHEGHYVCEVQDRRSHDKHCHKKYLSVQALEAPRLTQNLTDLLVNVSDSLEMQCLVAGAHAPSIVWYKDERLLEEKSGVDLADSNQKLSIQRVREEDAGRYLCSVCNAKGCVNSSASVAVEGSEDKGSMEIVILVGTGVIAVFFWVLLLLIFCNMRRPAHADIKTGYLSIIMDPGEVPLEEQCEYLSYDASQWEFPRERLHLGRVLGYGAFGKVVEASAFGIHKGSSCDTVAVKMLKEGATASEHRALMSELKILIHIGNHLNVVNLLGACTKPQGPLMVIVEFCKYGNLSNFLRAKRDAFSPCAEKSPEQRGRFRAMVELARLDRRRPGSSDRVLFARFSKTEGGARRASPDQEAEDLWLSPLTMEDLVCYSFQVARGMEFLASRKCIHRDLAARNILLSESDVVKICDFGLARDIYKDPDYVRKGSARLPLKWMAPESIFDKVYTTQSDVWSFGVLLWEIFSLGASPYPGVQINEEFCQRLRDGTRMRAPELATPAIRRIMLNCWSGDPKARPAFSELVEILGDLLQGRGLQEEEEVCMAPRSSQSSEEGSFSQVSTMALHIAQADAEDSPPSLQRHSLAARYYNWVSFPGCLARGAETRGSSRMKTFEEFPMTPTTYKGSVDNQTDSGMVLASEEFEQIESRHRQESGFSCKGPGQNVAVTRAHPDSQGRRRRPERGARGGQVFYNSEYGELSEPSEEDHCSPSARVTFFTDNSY
Chain of Macrophage colony-stimulating factor 1 receptor (Homo sapiens) (P07333 whole entry): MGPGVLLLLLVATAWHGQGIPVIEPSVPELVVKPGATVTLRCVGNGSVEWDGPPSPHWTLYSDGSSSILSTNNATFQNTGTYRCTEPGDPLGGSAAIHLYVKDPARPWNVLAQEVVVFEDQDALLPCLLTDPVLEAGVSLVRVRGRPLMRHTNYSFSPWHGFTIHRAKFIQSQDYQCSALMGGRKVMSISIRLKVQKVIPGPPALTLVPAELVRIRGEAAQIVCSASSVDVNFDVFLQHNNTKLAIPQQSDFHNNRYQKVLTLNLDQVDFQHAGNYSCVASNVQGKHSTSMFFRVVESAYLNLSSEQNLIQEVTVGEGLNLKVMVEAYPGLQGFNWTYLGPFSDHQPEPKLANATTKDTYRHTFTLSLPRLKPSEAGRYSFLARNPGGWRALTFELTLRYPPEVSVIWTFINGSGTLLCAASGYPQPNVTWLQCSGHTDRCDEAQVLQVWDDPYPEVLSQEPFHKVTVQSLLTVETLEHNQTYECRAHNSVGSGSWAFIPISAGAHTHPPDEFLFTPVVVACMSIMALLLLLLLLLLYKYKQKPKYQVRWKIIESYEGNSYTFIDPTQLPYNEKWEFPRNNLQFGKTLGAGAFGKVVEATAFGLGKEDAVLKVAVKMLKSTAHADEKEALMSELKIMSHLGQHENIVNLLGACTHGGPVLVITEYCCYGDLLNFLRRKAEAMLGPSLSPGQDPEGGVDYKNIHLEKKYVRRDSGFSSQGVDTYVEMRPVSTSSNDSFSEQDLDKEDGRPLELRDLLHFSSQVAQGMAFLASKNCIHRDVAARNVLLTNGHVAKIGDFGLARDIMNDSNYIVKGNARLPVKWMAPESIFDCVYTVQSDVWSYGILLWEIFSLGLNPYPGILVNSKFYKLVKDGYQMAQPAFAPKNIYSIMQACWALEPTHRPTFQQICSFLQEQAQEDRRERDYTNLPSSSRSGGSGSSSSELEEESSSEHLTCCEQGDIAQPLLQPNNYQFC
Chain of Serine/threonine-protein kinase Nek6 (Homo sapiens) (Q9HC98 whole entry): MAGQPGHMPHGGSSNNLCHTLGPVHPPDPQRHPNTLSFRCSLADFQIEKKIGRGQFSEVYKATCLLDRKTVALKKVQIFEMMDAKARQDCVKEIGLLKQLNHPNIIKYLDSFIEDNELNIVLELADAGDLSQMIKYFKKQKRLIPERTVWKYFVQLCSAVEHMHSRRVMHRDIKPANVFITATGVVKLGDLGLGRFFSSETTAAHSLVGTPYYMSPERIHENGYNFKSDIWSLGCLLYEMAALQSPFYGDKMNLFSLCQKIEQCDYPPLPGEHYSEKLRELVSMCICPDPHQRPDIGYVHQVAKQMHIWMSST

`COc1cc2ncnc(Nc3ccc4c(cnn4Cc4ccccc4)c3)c2cc1OC`: the inhibition in [1] is 4.31%; in test [2], 1.6%; in [3], 0.76%; in test [4] it was 2.52%; in test [5], -2.69%; in test [6] it was 9.32%. Besides, the inhibition came out at 3.49% in [7]; 0.26% in [8]; 6.18% in test [9]; 6.67% in [10]; 8.26% in [11]; 3.61% in test [12]. Also, the inhibition in test [13] was 3.2%; in test [14] it was 10.4%; in test [15], 2.33%; in test [16], 4.91%; in [17] it was 15%; in test [18], -1.86%. Moreover, the inhibition in test [19] was 3.16%; in test [20] it was 7.78%.

For orientation: inhibition means the drop in the measured response relative to a control, in per cent.
